# A selection: hits, their analogues and other compounds. The true share with any hit is near 2.6%.
# PHOSPHO1 inh: PHOSPHO1 (human) inhibition; Q8TCT1; recombinant PHOSPHO1, absorbance phosphatase assay; inhibition, % at 13.3 µM; 1.1% of 290,000 active; in the data active means inhibition above about 60%
# Target sequence (Q8TCT1 whole entry, looked up): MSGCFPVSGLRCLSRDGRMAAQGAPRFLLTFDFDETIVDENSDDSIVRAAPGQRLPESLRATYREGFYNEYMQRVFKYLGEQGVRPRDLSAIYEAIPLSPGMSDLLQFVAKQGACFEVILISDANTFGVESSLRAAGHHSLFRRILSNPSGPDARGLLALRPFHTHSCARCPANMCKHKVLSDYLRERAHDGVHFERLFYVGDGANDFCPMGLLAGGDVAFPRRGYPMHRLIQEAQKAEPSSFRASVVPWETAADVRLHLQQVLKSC
# AI-2 QS modul: modulates the Vibrio harveyi AI-2 quorum sensing system; Vibrio harveyi JMH597 AI-2 luminescence/OD600 ratio, 9 h; stronger effect = lower value; strain lacks LuxN and CqsS sensors; 0 = neutral-control median; activity change, % at 7.5 µM; 0.4% of 300,000 active; AID 2094; in the data active means activity change below about -75%, passing the limit was not always enough; inconclusive means no clear call, values can overlap the other calls;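 further: luminescence divided by OD600 gain over 9 h not by final OD600 alone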
# eIF4H inh: inhibitors of RNA binding by human eIF4H. Q15056. eIF4H fluorescence polarization binding assay. inhibition, % at 35 µM. 0.94% of 290,000 active. AID 2012;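 further: calls also rest on retests at 20 µM and on dose response follow-up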
# PABP polyA inh: PABP-poly(A) binding inhibition | PABP-poly(A) RNA binding, fluorescence polarization | calls only at 35 µM | 1% of 290,000 active;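 further: calls also rest on retests at 20 µM and on dose response follow-up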
# PABP1 MLLE inh: blocks PAM2 peptide binding to the PABP1 MLLE domain | P11940 | GST-MLLE / FITC-PAM2 fluorescence polarization | inhibition, % at 20 µM | 0.36% of 360,000 active | AID 588489; in the data active means inhibition above about 35%, passing the limit was not always enough
# ABCB6 inh 2: inhibitors of human ABC transporter ABCB6. Q9NP58. K562-ABCB6 porphyrin accumulation, flow cytometry, 1 h; stronger effect = lower value. fluorescence ratio to DMSO, % at 10 µM. 0.19% of 360,000 active;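 active means fluorescence ratio to DMSO below 75%, the collection mean minus 3 SD; inconclusive means too few cells collected in the well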;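 further: signal is porphyrin accumulated inside mitochondria; lower ratio means ABCB6 inhibition with less porphyrin fluorescence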
# Hits are given with their value; . = inactive; ? = inconclusive; / = no result given; + = active, no number. Unless noted, how the calls were made is not given here.
SMILES,PHOSPHO1 inh,AI-2 QS modul,eIF4H inh,PABP polyA inh,PABP1 MLLE inh,ABCB6 inh 2
CSc1nc(C)c2cc(C)oc2n1,.,.,.,.,.,.
CC(C)CC(=O)Nc1cccc(C(C)O)c1 (stereo not given),.,.,+,+,/,/
CCOC(=O)C1(CCOc2ccccc2)CCN(Cc2ccc3nonc3c2)CC1,68.4,.,.,.,.,.
CNc1cc(-c2ccc(O)cc2C)ncn1,/,/,/,/,.,.
O=C(Cc1cccs1)Nc1ccc(S(=O)(=O)Nc2ncccn2)cc1,.,/,61,+,.,.
O=C(CCS(=O)(=O)c1ccc(Br)cc1)NCc1ccc(F)cc1,.,.,87.2,.,.,.
CCCCCCn1c(SCC(=O)OC)nc2c1c(=O)[nH]c(=O)n2C,83,.,.,.,.,.
Cc1cc2nc(C(C)(C)C)c(Cc3ccsc3)n2c(C)c1Br,/,/,/,/,/,.
C=CCNC(=S)NC(=O)c1csc([N+](=O)[O-])c1,.,-104,.,.,.,.
Cc1cc(C)n2c(SC/C(O)=C(\C#N)c3nc4ccccc4[nH]3)nnc2n1,.,.,79.7,+,.,.
C=CC[n+]1c(-c2ccc(C)cc2)csc1Nc1c(C)n(C)n(-c2ccccc2)c1=O,.,.,.,.,.,.
CSCCC(NC(N)=O)C(=O)Nc1ccc(C)cc1 (stereo not given),62.9,.,.,.,.,.
CCn1c(N)c(C(=O)NCC2CCCO2)sc1=S (stereo not given),100,.,.,.,.,.
COc1cccc(NC(=O)CN2C(=O)NC3(CCCC3)C2=O)c1,.,.,.,.,.,.
CC(OC(=O)c1ccc(NC(=O)CC#N)cc1)C(=O)Nc1nc(-c2ccccc2)cs1 (stereo not given),/,.,/,/,.,.
CCc1cc(=O)oc2cc(C)c(CN3CCCC3)c(O)c12,.,.,76.8,+,.,.
CCn1c(COc2ccc(C)cc2)nnc1SCC(=O)C(C)(C)C,.,.,.,.,.,.
CN(C)c1ccc(CN2CCC(C(=O)NC(c3ccc(Cl)cc3)c3cnccn3)CC2)cc1 (stereo not given),/,/,/,/,.,.
CCCCC1NC(C(=O)O)CS1 (stereo not given),.,.,.,.,38.1,.
Cc1ccc(NC(=O)CSc2nc3nc(C)c(Br)cc3[nH]2)cc1F,.,.,.,.,.,.
Cc1cc[n+](-c2[nH]c(=O)sc2/C=N/N=C(\[O-])c2ccccc2)cc1,.,.,.,+,39.5,.
COc1cc2c(c(OCC(=O)NC(C)C)c1)C(=O)O[C@@H](C)CCCC(=O)CCCCC2,/,.,.,.,52,.
CCc1cc(=O)oc2cc(C)c(CN3CCCCC3)c(O)c12,.,.,69.7,+,.,.
O=C(NNC(=S)NC(=O)c1ccc(F)cc1)c1cccnc1,.,.,.,.,.,.
O=C(CSc1nnc(COc2ccccc2)n1Cc1ccco1)c1ccc(F)cc1,78,.,.,.,.,.
SMILES,PHOSPHO1 inh,AI-2 QS modul,eIF4H inh,PABP polyA inh,PABP1 MLLE inh,ABCB6 inh 2
CN1c2ccccc2N(C)C1(C)c1cccc2ccccc12,.,.,?,.,.,.
Cc1cc[n+](-c2[nH]c(=O)sc2/C=N/N=C(\[O-])c2ccncc2)cc1,.,.,99.8,+,40.6,.
S=C(Nc1cccc2ccccc12)N1CCN(c2ncccn2)CC1,88.3,.,.,.,.,.
CC(C)C[C@H]1CN([C@@H](Cc2ccccc2)CN2CCC[C@@H]2CN2C(=O)C(=O)NC[C@@H]2Cc2ccccc2)C(=O)C(=O)N1CCc1ccccc1,/,/,/,/,.,.
N#Cc1c2n(c(=S)n(-c3ccccc3[N+](=O)[O-])c1=O)CCCCC2,.,.,.,.,50.7,.
O=C(N/N=C/C=C\c1ccco1)c1ccccn1,.,.,75,+,.,.
COc1ccc(NC(=O)C2CCC(CNc3c(N4CCOCC4)c(=O)c3=O)CC2)cc1Cl (stereo not given),.,.,.,.,.,.
O=C(CSc1ncccn1)c1ccccc1Br,60.8,.,.,.,.,.
CC(=O)Nc1ccc(NC(=O)CC2SC(=O)N(CC(=O)c3ccccc3)C2=O)cc1 (stereo not given),.,.,.,.,.,.
CC1(C)Cc2c(sc(NC(=O)c3ccco3)c2C#N)C(C)(C)N1,.,.,61,+,/,/
CCC1CCC2(CC1)NC(CO)(CO)CO2 (stereo not given),.,.,.,.,.,.
COc1ccc(CCN2C(=O)c3ccccc3C2c2nnnn2Cc2ccccc2)cc1OC (stereo not given),/,/,/,/,/,.
O=C(NCCO)Nc1ccc(Cl)cc1,68.6,.,.,.,.,.
c1ccc(-c2nn3c(Cn4nnc5ccccc54)nnc3s2)nc1,.,.,70,.,.,.
CCCCCCNC(=O)O[C@H]1Cn2c(=O)ccc(=O)n2[C@@H]2CN(S(=O)(=O)c3ccc(C)cc3)C[C@]12O,/,/,/,/,.,.
Cc1ccc(N2CSC3=C(C#N)C(c4cccs4)CC(=O)N3C2)cc1 (stereo not given),.,.,61,+,.,.
COc1ccc(C(=O)CSc2nnc(CNc3ccc(C)cc3C)n2Cc2ccco2)cc1,91,.,.,.,.,.
Cc1nc2scc(-c3ccccc3)c2c(=O)n1N=C1C=CC(=O)C=C1,.,.,71,+,/,/
Cn1c(=O)c2cc(NC(=O)CCc3cccnc3)ccc2n1Cc1cccc(C(F)(F)F)c1,/,/,/,/,.,.
Cc1cccc(NC(=S)NNC(=O)c2csc3c2CCC(C)C3)c1 (stereo not given),.,.,.,.,.,.
Fc1ccc(C2Nc3cccc4cccc(c34)N2)cc1,.,.,53,+,.,.
CC1CCN(S(=O)(=O)c2ccc(C(=O)Nc3nnc(-c4ccccn4)o3)cc2)CC1,71,.,.,.,.,.
O=[N+]([O-])c1ccc(N2CCOCC2)cc1SCc1ccco1,.,.,86,+,.,.
Cc1ccc(C(C)C)c(OCc2n[nH]c(=S)o2)c1,.,.,.,.,.,.
Clc1ccccc1C1Nc2cccc3cccc(c23)N1,.,.,?,?,.,.
SMILES,PHOSPHO1 inh,AI-2 QS modul,eIF4H inh,PABP polyA inh,PABP1 MLLE inh,ABCB6 inh 2
CC[n+]1c(C)sc2sc3ccccc3c21,.,.,.,+,/,/
CCC(=O)NC(=S)Nc1ccc(NC(=O)c2ccc([N+](=O)[O-])cc2)cc1,.,.,.,.,.,.
O=C(Nc1c(-c2ccccc2)[nH][nH]c1=O)c1ccc(Br)cc1,/,/,/,/,.,.
CCCc1nc2c(C)cc(Br)cn2c1Cc1ccc(OC)cc1C,/,/,/,/,.,.
CC(C)(C)c1ccc(OCCCC(=O)Nc2nnc(C3CC3)s2)cc1,/,/,/,/,.,.
OCC[C@@H]1C[C@H](O)[C@@H](O)[C@@]2(OCc3ccc4ccccc4c32)O1,/,/,/,/,.,.
O=C(N/N=C/C=C/c1ccco1)c1cccnc1,.,.,64,+,.,.
